Test results from PubChem BioAssay (NCATS).
“And” between values parts separate entries of the source, which are not always exact repeats. Equal entries are not always repeated. Inconclusive results are not listed. Where a call stands in place of a potency, no number is given. Where a structure was tested more than once in an assay, its records may differ in their call. The source made the active and inactive calls. Calls come from the whole dose curve; as a rule, active = well fitted inhibition curve with a large enough effect; inconclusive = small, poorly fitted or top-dose-only effect; inactive = no such curve, though single readings can be large or run the other way.

Experiment: Primary qHTS for inhibitors of nuclear receptor binding SET domain protein 2 (NSD2) in an RCH-ACV wild type WT cells (2C) (AID 1645877); note: nearly all actives have a fitted effect of over 70% in size
Settings: RCH-ACV (leukaemia line) NSD2 WT (2C) viability, CellTiter-Glo, 72 h; series mostly up to 44.9 µM
Text: Assay Provider: Jonathan D. Licht, MD
University of Florida College of Medicine, Gainesville, FL
Mutations in epigenetic regulators are common in relapsed pediatric acute lymphoblastic leukemia (ALL). Here, we uncovered the mechanism underlying the relapse of ALL driven by an activating mutation of the NSD2 histone methyltransferase (p.E1099K). […] Correction of this mutation restored glucocorticoid sensitivity. The transcriptional response to glucocorticoids was blocked in NSD2 mutant cells due to depressed glucocorticoid receptor (GR) levels and the failure of glucocorticoids to autoactivate GR expression. […] Pre-treatment of NSD2 p.E1099K cell lines and PDX samples with PRC2 inhibitors reversed glucocorticoid resistance in vitro and in vivo.
High-throughput drug screening of isogenic RCH-ACV cell lines was performed at the National Center for Advancing Translational Science (NCATS), National Institutes of Health as previously described (1). Briefly, isogenic RCH-ACV NSD2 p.E1099K mutant (9B) and WT cells (2C) were plated at 500 cells/well in a 1536-well plate with a 72-hour incubation with compounds prior to addition of CellTiter-Glo to assess cell viability. NCATS libraries screened include: NPC, MIPE 5.0, Kinase and NPACT. To determine compound activity in the qHTS assay, the concentration-response data for each sample was plotted and modeled by a four-parameter logistic fit yielding IC50 and efficacy (maximal response) values. The area under the curve (AUC) of the dose-response curve ensures both efficacy (magnitude of cell killing) and potency (concentration that elicits cell killing) are accounted for in the analysis of activity.
1. Tobie D Lee, Olivia W Lee, Kyle R Brimacombe, Lu Chen, Rajarshi Guha, Sabrina Lusvarghi, Bethilehem G Tebase, Carleen Klumpp-Thomas, Robert W Robey, Suresh V Ambudkar, Min Shen, Michael M Gottesman, Matthew D Hall. A High-Throughput Screen of a Library of Therapeutics Identifies Cytotoxic Substrates of P-glycoprotein. Mol Pharmacol. 2019, Nov;96(5):629-640.

SMILES | Potency
O=C(Nc1ccccc1-c1cn2c(CN3CCNCC3)csc2n1)c1cnc2ccccc2n1 | 4.09 µM (active) and 6.61 µM (active)
Clc1cc(Cl)cc(CNc2ncncc2-c2ccc3c(c2)OCO3)c1 | 11.8 µM (active)
NC(=O)[C@@H](CCC(F)(F)F)N(Cc1ccc(-c2ncon2)cc1F)S(=O)(=O)c1ccc(Cl)cc1 | 23.5 µM (active)
COc1ccc2cc(-c3nc(-c4ccc(S(C)=O)cc4)[nH]c3-c3ccncc3)ccc2c1 (stereo not given) | 26.3 µM (active) and 20.5 µM (active)
CC(C)C(C)C=CC(C)C1CCC2C3=CC=C4CC(O)CCC4(C)C3CCC21C (stereo not given) | inactive
CC(=O)CCCCn1c(=O)c2c(ncn2C)n(C)c1=O | inactive
C[N+](C)(C)CCCCCC[N+](C)(C)C | inactive
COc1ncc(-c2ccc3nccc(-c4ccnnc4)c3c2)cc1NS(=O)(=O)c1ccc(F)cc1F | 1.2 nM (active) and 7.4 nM (active)
CC(C)n1nc(-c2ccc3oc(N)nc3c2)c2c(N)ncnc21 | 36.5 nM (active) and 33.2 nM (active)
CNC(=O)c1ccc2cc(C3(O)CCn4cncc43)ccc2c1 (stereo not given) | inactive
CN[C@@H](C)C(=O)N[C@H]1CN(C(=O)CC(C)C)CC[C@H]2CC[C@@H](C(=O)NC(c3ccccc3)c3ccccc3)N2C1=O | inactive
COc1cccc([C@@H](C)NCCCc2ccccc2Cl)c1 | 18.6 µM (active)
Nc1ncnc2ccccc12 | inactive
COc1cc(N2CCC(N3CCN(C)CC3)CC2)ccc1Nc1ncnc(Nc2ccccc2S(=O)(=O)C(C)C)n1 | 18.4 µM (active) and 10.5 µM (active)
CC(C)NCC(O)COc1cccc2[nH]ccc12 (stereo not given) | inactive
O=c1cc(-c2cccc3c2Sc2ccccc2S3)oc(N2CCOCC2)c1 | 11.6 µM (active) and 11.8 µM (active)
O=C(O)c1cc(O)c2c(c1)C(=O)c1cccc(O)c1C2=O | inactive
N#C[C@H]1C[C@H]2C[C@@H]2N1C(=O)[C@@H](N)C12CC3CC(CC(O)(C3)C1)C2 | inactive
NC(=O)c1cnc(-c2ccc(C3(N)CCC3)cc2)c(-c2ccccc2)c1 | 11.8 µM (active) and 916 nM (active)
CC1(C)Cc2c(sc(NC(=S)NC(=O)c3ccccc3)c2C(=O)O)CO1 | inactive

SMILES | Potency
CCN(CC)CCNC(=O)c1ccc(N)cc1 | inactive
O=c1cc(-c2ccccc2)oc2cc(O)c(O)c(O)c12 | 23.5 µM (active)
CCCCCCCCCCCC1=C(O)C(=O)C=C(O)C1=O | inactive
O=c1cc(CN2CCOCC2)occ1OCCCCCSc1ccnc2cc(C(F)(F)F)ccc12 | 16.6 µM (active) and 18.3 µM (active)
CC(C)C(=O)Nc1ncc(-c2cc(C(F)F)nn2-c2c(Cl)cccc2Cl)s1 | 23 µM (active)
C[C@@H](O)[C@H]1C(=O)N2C(C(=O)O)=C(S[C@@H]3CN[C@H](C(=O)N(C)C)C3)[C@H](C)[C@H]12 | inactive
CCN(CC)CCOC(=O)c1ccc(N)cc1 | inactive
Cc1ccc(C(=O)Nc2cccc(C(F)(F)F)c2)cc1Nc1nc(-c2cccnc2)nc2c1cnn2C | inactive
CC[C@]1(O)C[C@@H]2CN(CCc3c([nH]c4ccccc34)[C@@](C(=O)OC)(c3cc4c(cc3OC)N(C)[C@H]3[C@@](O)(C(=O)OC)[C@H](OC(C)=O)[C@]5(CC)C=CCN6CC[C@]43[C@@H]65)C2)C1 | 26.6 nM (active) and 53.1 nM (active) and 36.5 nM (active)
Cc1cccc(C)c1OCC(C)N (stereo not given) | inactive
Clc1ccc(Cn2c(CN3CCCC3)nc3ccccc32)cc1 | inactive and 18.6 µM (active)
CCN(CC)C(=O)c1ccc(O)c(OC)c1 | inactive
Cc1ccccc1C(C(=O)NC1CCCCC1)N(C(=O)Cn1ccnc1C)c1cccc(F)c1 (stereo not given) | inactive
COCCOC(=O)C1=C(C)NC2=C(C(=O)CC(c3ccccc3OC)C2)C1c1cccc(O)c1 (stereo not given) | 3.72 µM (active) and 3.25 µM (active)
O=C(Nc1c(Cl)cncc1Cl)c1ccc(OC(F)F)c(OCC2CC2)c1 | inactive
CC(=O)N[C@@H](CS)C(=O)O | inactive
CCNc1cc(NC2CCC(O)CC2)nc(Nc2ccc3c(ccn3Cc3ccccc3)c2)n1 (stereo not given) | 3.32 µM (active)
CC(C)(Cc1ccc2ccccc2c1)NC[C@@H](O)COc1cccc(Cl)c1C#N | 6.61 µM (active)
CCS(=O)(=O)N1CC(CC#N)(n2cc(-c3ncnc4[nH]ccc34)cn2)C1 | 16.6 µM (active)
CC1(C)CCC2=C(O1)c1ccccc1C(=O)C2=O | 9.34 µM (active)
